High-throughput results (PubChem BioAssay)
Most compounds without a hit are left out; they make up all but 3.6% or so of the library.
Pf apPOL block = Pf-apPOL DNA polymerase inhibition; Recombinant Pf-apPOL, molecular beacon fluorescence, 1.5 h; inhibition, % at 10 µM; 210,000 tested, 0.25% active
mHTT CaM bind = inhibitors of human mutant huntingtin-calmodulin interaction; P42858; AlphaScreen His-mHTT/GST-CaM binding, luminescence; inhibition, % at 15 µM; 190,000 tested, 3.6% active; AID 1671202
Hits are given with their value. No stated cut-off is given here; in the data, active means inhibition above about 50%; inactive means the rest.

For CCOc1cccc2cc(C(=O)Nc3nccs3)c(=Nc3ccccc3)oc12 the results were Pf apPOL block inactive and mHTT CaM bind inactive.
Screening CCN1CCN(C(=O)c2cc3n(n2)CCCN(Cc2ccc(F)cc2)C3=O)CC1 returned Pf apPOL block inactive and mHTT CaM bind inactive.
`Cn1cc(/C=C2\C(=O)NC(=O)N(c3ccc(Br)cc3)C2=O)c2ccccc21` gave Pf apPOL block inactive and mHTT CaM bind inactive.
Screening COc1ccccc1CN1COc2ccc3c(c2C1)OC(=Cc1ccncc1)C3=O returned Pf apPOL block inactive and mHTT CaM bind 100.
For COc1cc(C)c(C)cc1S(=O)(=O)n1nnc2ccccc21 the results were Pf apPOL block inactive and mHTT CaM bind 88.
For Cc1ccc(C2=NN(C(=O)CN3CCCC3)C(c3ccc4c(c3)OCO4)C2)cc1 (stereo not drawn) the results were Pf apPOL block inactive and mHTT CaM bind inactive.
Cc1ccc(C(=O)N2CCc3c(c(-c4nc(C)no4)nn3C)C2)c(C)c1 was read as Pf apPOL block inactive and mHTT CaM bind inactive.
CCOC(=O)CN1CC23C=CC(O2)C(C(=O)Nc2ccc(CC)cc2)C3C1=O (stereo not drawn) was read as Pf apPOL block inactive and mHTT CaM bind inactive.
`COc1ccc(CN2CCc3cc(OC)c(OC)cc3C2)cc1OC` gave Pf apPOL block inactive and mHTT CaM bind inactive.
`COc1cc(CNc2ccc3[nH]ncc3c2)c([N+](=O)[O-])cc1OC` gave Pf apPOL block inactive and mHTT CaM bind 58.1.
C[C@@]12CCC=C[C@H]1[C@H](c1ccc(Br)cc1F)N(Cc1ccccc1)C2=O was read as Pf apPOL block inactive and mHTT CaM bind 90.
For CCN(CC)S(=O)(=O)c1cccc(C(=O)Nc2ccc(OC)cc2)c1 the results were Pf apPOL block inactive and mHTT CaM bind inactive.
Screening COc1ccc(C(=O)c2ccc([N+](=O)[O-])cc2)cc1S(=O)(=O)NCc1ccccc1 returned Pf apPOL block inactive and mHTT CaM bind inactive.
`COc1ccc(-c2cn3c(n2)c(=C2CCCN2)c(=O)n3-c2ccccc2)cc1` gave Pf apPOL block inactive and mHTT CaM bind 63.0.
For Cc1c(C(=O)O)cccc1-c1ccc(/C=C/[N+](=O)[O-])o1 the results were Pf apPOL block inactive and mHTT CaM bind inactive.
Screening CSc1ccccc1N1C(=O)C2CC(C)=C(C)CC2C1=O (stereo not drawn) returned Pf apPOL block inactive and mHTT CaM bind inactive.
Cc1ccc(CNC(=O)C2CCc3sc(C(=O)N4CCCC4)cc3C2)cc1 (stereo not drawn) was read as Pf apPOL block inactive and mHTT CaM bind inactive.
O=C(CC1CCCC1)N1CCCN(Cc2noc(-c3ccccc3)n2)CC1 was read as Pf apPOL block inactive and mHTT CaM bind inactive.
For CC(C)C(=O)Nc1ccc(NC(=O)c2ccc(F)cc2)cc1 the results were Pf apPOL block inactive and mHTT CaM bind inactive.
Screening CC(=O)c1ccc(C(=O)Nc2sc(Cc3ccc4c(c3)OCO4)c(C)c2C(N)=O)cc1 returned Pf apPOL block inactive and mHTT CaM bind inactive.
Screening CCC(O)C#CC(C)(O)CCC=C(C)C (stereo not drawn) returned Pf apPOL block inactive and mHTT CaM bind inactive.
`CCN1c2cc(C)ccc2-n2cccc2C12CCN(C(=O)NCCc1ccccc1)CC2` gave Pf apPOL block inactive and mHTT CaM bind 93.8.
For CCn1c2ccccc2c2cc(C(C)=O)ccc21 the results were Pf apPOL block inactive and mHTT CaM bind inactive.
`Cc1ccc(NC(=O)Cc2nc(-c3cccnc3)n[nH]2)cc1` gave Pf apPOL block inactive and mHTT CaM bind inactive.
C=CCN(c1ccccc1)S(=O)(=O)c1ccc2[nH]cc(C(=O)NCCOC)c(=O)c2c1 was read as Pf apPOL block inactive and mHTT CaM bind 50.0.
For CCOCCCNC(=O)CN1C(=O)/C(=C/c2ccccc2C)Sc2ccccc21 the results were Pf apPOL block 74 and mHTT CaM bind inactive.
Cc1ccc(S(=O)(=O)N=C2C=CC(=O)C(Br)=C2)cc1 was read as Pf apPOL block inactive and mHTT CaM bind 59.
`O=C(Cc1cccc(F)c1)N1CCCC(c2ccnc(Nc3ccccc3)n2)C1` (stereo not drawn) gave Pf apPOL block inactive and mHTT CaM bind 90.
For COc1ccc(Br)cc1CNc1ccc2c(c1)OCO2 the results were Pf apPOL block inactive and mHTT CaM bind 98.
Screening CCC(=Nc1ccc(C)cc1)C1=C(O)CC(c2ccccc2)CC1=O (stereo not drawn) returned Pf apPOL block inactive and mHTT CaM bind inactive.
For O=C(Cc1c(C(=O)O)[nH]c2ccc(Cl)cc12)Nc1ccc(F)cc1Cl the results were Pf apPOL block inactive and mHTT CaM bind inactive.
COc1ccc(C2/C=C\CN(C(=O)OCc3ccccc3)CC(=O)N2Cc2ccc(F)cc2)cc1 (stereo not drawn) was read as Pf apPOL block inactive and mHTT CaM bind 92.
Screening CCn1c(C)c(C(C)=O)c2cc(OCC(O)CNC(C)c3ccccc3)ccc21 (stereo not drawn) returned Pf apPOL block inactive and mHTT CaM bind inactive.
Screening O=C(CC1COc2ccccc2NC1=O)Nc1cccc2ccccc12 (stereo not drawn) returned Pf apPOL block inactive and mHTT CaM bind 69.
For COc1ccc(-c2cc(C(=O)Nc3cc(Cl)ccc3C)no2)cc1 the results were Pf apPOL block inactive and mHTT CaM bind inactive.
`NC(=O)c1c(NC(=O)c2cccc(I)c2)sc2c1CCCC2` gave Pf apPOL block inactive and mHTT CaM bind inactive.
`O=C(c1cc(C2CC2)on1)N1CCCC1c1ccccc1F` (stereo not drawn) gave Pf apPOL block inactive and mHTT CaM bind inactive.
Cc1ccc(Nc2cc(C)c(O)c(C)c2)cc1 was read as Pf apPOL block inactive and mHTT CaM bind 83.6.
`CCN(CC)c1ccc(/C=C2/C(=O)ON=C2C)cc1` gave Pf apPOL block inactive and mHTT CaM bind 50.
`O=C(c1ccc(Br)o1)N1CCN(c2ccccc2)CC1` gave Pf apPOL block inactive and mHTT CaM bind inactive.
O=C(c1cccc2[nH]ccc12)N1CCC2(CC1)NC(=O)N(Cc1ccc(Cl)cc1)C2=O was read as Pf apPOL block inactive and mHTT CaM bind inactive.
Screening Cc1ccc(Nc2nc(-c3ccccc3)cs2)cc1 returned Pf apPOL block inactive and mHTT CaM bind 64.
`O=C(Nc1c2c(nn1-c1cccc(Cl)c1)CS(=O)(=O)C2)C12CC3CC(CC(C3)C1)C2` gave Pf apPOL block inactive and mHTT CaM bind inactive.
For Cc1ccc(S(=O)(=O)N2CCC(=O)N([C@H](COCc3cccc(C(F)(F)F)c3)C(C)C)CC2)cc1 the results were Pf apPOL block inactive and mHTT CaM bind inactive.
Cc1cc(N2Cc3ccccc3C2)ccc1C=O was read as Pf apPOL block inactive and mHTT CaM bind 81.9.
`COc1ccc(NC(=O)C2CC(=O)N(C)C(=Nc3ccc(Cl)c(C(F)(F)F)c3)S2)cc1` (stereo not drawn) gave Pf apPOL block inactive and mHTT CaM bind inactive.
For CCC(CC)C(=O)N1CCC(COc2ccccc2C(=O)N2CCCC2)CC1 the results were Pf apPOL block inactive and mHTT CaM bind inactive.
Screening Cc1[nH]n(-c2ccc(Cl)cc2)c(=O)c1C=Nc1cccc(Nc2ccccc2)c1 returned Pf apPOL block inactive and mHTT CaM bind inactive.
For Nc1nnc(-c2ccccc2)s1 the results were Pf apPOL block inactive and mHTT CaM bind inactive.
Screening O=C(CCC1CCCN(c2cc(NC3CC3)ncn2)C1)NCc1ccc2c(c1)OCO2 (stereo not drawn) returned Pf apPOL block inactive and mHTT CaM bind inactive.
